“And” between values parts separate entries of the source, which are not always exact repeats. Equal values may be shown once. About 2,000 (36%) of roughly 5,500 compounds were called active. Roughly 18% stayed inconclusive and do not appear here. Rule as the data show it: active = normalized growth mostly below about 0.91 (no sharp cut-off); inconclusive = no clear call, values can overlap the other calls; inactive = mostly above about 0.92. Some of the results follow.
Assay: chemical genetic growth profiling, strain panel (AID 1159580);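 also: tested at 20 µM; growth read once vehicle control cultures reached saturation at 30 °C; 1 = growth at the plate median or of vehicle wells; lower values mean less growth of the strain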
Details: S. cerevisiae deletion strains, growth OD

Measured: normalized growth

CC(C)NCC(O)c1cc(O)cc(O)c1 (stereo not drawn)
inactive: locus YAL013W, strain DEP1, stronger effect = lower value 1.03 | locus YAL021C, strain ccr4, stronger effect = lower value 0.974 | locus YAL026C, strain drs2, stronger effect = lower value 1 | locus YAL030W, strain snc1, stronger effect = lower value 0.994 | locus YAL040C, strain CLN3, stronger effect = lower value 1.02 | locus YBL061C, strain skt5, stronger effect = lower value 0.991 | locus YBR009C, strain hhf1, stronger effect = lower value 1.01 | locus YBR021W, strain FUR4, stronger effect = lower value 1.02 | locus YBR023C, strain chs3, stronger effect = lower value 0.984 | locus YBR171W, strain sec66, stronger effect = lower value 0.998 | locus YBR229C, strain ROT2, stronger effect = lower value 1 | locus YBR231C, strain swc5, stronger effect = lower value 0.993 | locus YBR279W, strain paf1, stronger effect = lower value 0.992 | locus YCL011C, strain gbp2, stronger effect = lower value 0.982 | locus YCL016C, strain dcc1, stronger effect = lower value 0.976 | locus YCL029C, strain bik1, stronger effect = lower value 0.983 | locus YCL061C, strain MRC1 (second series), stronger effect = lower value 1.01 | locus YCL061C, strain MRC1, stronger effect = lower value 0.991 | locus YCL069W, strain vba3, stronger effect = lower value 0.992 | locus YCR088W, strain abp1, stronger effect = lower value 0.994 | locus YDL005C, strain med2, stronger effect = lower value 1 | locus YDL035C, strain GPR1, stronger effect = lower value 1.01 | locus YDL040C, strain nat1, stronger effect = lower value 0.994 | locus YDL074C, strain BRE1, stronger effect = lower value 1.01 | locus YDL101C, strain DUN1, stronger effect = lower value 1 | locus YDL134C, strain PPH21, stronger effect = lower value 1.01 | locus YDL185W, strain tfp1, stronger effect = lower value 0.964 | locus YDL192W, strain arf1, stronger effect = lower value 0.984 | locus YDR001C, strain nth1, stronger effect = lower value 0.983 | locus YDR069C, strain doa4, stronger effect = lower value 1.01 | locus YDR101C, strain arx1, stronger effect = lower value 1.02 | locus YDR137W, strain rgp1, stronger effect = lower value 0.977 | locus YDR150W, strain NUM1, stronger effect = lower value 0.996 | locus YDR159W, strain sac3, stronger effect = lower value 1.03 | locus YDR162C, strain NBP2, stronger effect = lower value 1.01 | locus YDR195W, strain ref2 0.982 | locus YDR297W, strain sur2, stronger effect = lower value 0.989 | locus YDR318W, strain mcm21, stronger effect = lower value 0.982 | locus YDR334W, strain swr1, stronger effect = lower value 0.974 | locus YDR335W, strain msn5, stronger effect = lower value 1 | locus YDR363W, strain ESC2, stronger effect = lower value 1.05 | locus YDR388W, stronger effect = lower value 1 | locus YDR392W, strain spt3, stronger effect = lower value 0.928 | locus YDR502C, strain sam2, stronger effect = lower value 0.993 | locus YEL003W, strain gim4, stronger effect = lower value 1 | locus YEL037C, strain rad23, stronger effect = lower value 0.989 | locus YEL061C, strain CIN8 (second series), stronger effect = lower value 0.98 | locus YEL061C, strain CIN8, stronger effect = lower value 0.995 | locus YER002W, strain NOP16, stronger effect = lower value 0.991 | locus YER015W, strain faa2, stronger effect = lower value 0.988 | locus YER016W, strain bim1, stronger effect = lower value 0.999 | locus YER110C, stronger effect = lower value 0.973 | locus YER111C, strain swi4, stronger effect = lower value 0.978 | locus YER155C, strain BEM2 (second series), stronger effect = lower value 1 | locus YER155C, strain BEM2, stronger effect = lower value 1 | locus YER167W, strain BCK2, stronger effect = lower value 0.995 | locus YFR010W, strain ubp6, stronger effect = lower value 0.992 | locus YGL078C, strain dbp3, stronger effect = lower value 0.969 | locus YGL086W, strain mad1, stronger effect = lower value 1.01 | locus YGL167C, strain pmr1, stronger effect = lower value 0.991 | locus YGL173C, strain kem1, stronger effect = lower value 1 | locus YGL227W, strain vid30, stronger effect = lower value 0.995 | locus YGL240W, strain doc1, stronger effect = lower value 1.01 | locus YGL248W, strain PDE1, stronger effect = lower value 1 | locus YGL253W, strain hxk2, stronger effect = lower value 0.974 | locus YGR135W, strain pre9, stronger effect = lower value 0.949 | locus YGR229C, strain SMI1, stronger effect = lower value 1.03 | locus YGR252W, strain gcn5, stronger effect = lower value 0.963 | locus YHR013C, strain ard1, stronger effect = lower value 0.961 | locus YHR027C, strain rpn1, stronger effect = lower value 1.02 | locus YHR030C, strain SLT2, stronger effect = lower value 1.01 and 0.952 | locus YHR079C, strain IRE1 (second series), stronger effect = lower value 0.988 | locus YHR079C, strain IRE1, stronger effect = lower value 0.964 | locus YHR094C, strain hxt1, stronger effect = lower value 1 | locus YHR129C, strain ARP1, stronger effect = lower value 1 | locus YHR142W, strain chs7, stronger effect = lower value 0.967 | locus YHR200W, strain rpn10, stronger effect = lower value 0.985 | locus YIL066C, strain RNR3, stronger effect = lower value 0.997 | locus YIL073C, strain SPO22, stronger effect = lower value 0.938 | locus YIL125W, strain kgd1, stronger effect = lower value 1.01 | locus YIR030C, strain dcg1, stronger effect = lower value 0.978 | locus YJL092W, strain hpr5, stronger effect = lower value 0.988 | locus YJL095W, strain BCK1 (second series), stronger effect = lower value 0.994 | locus YJL095W, strain BCK1, stronger effect = lower value 0.986 and 0.963 | locus YJL115W, strain asf1, stronger effect = lower value 0.977 | locus YJL129C, strain trk1, stronger effect = lower value 0.983 | locus YJL134W, strain LCB3, stronger effect = lower value 1.01 | locus YJL154C, strain vps35, stronger effect = lower value 1.02 | locus YJL164C, strain tpk1, stronger effect = lower value 0.993 | locus YJL166W, strain qcr8, stronger effect = lower value 0.974 | locus YJL168C, strain set2, stronger effect = lower value 0.999 | locus YJL187C, strain SWE1 (second series), stronger effect = lower value 0.995 | locus YJL187C, strain SWE1, stronger effect = lower value 0.987

Source: PubChem BioAssay AID1159580 (chemical genetic matrix, 2015)
